The structures appear in SMILES notation. Records with an inconclusive call do not appear. The source made the active and inactive calls. Calls follow the shape of the full dose curve.

Vitamin D3 receptor (Homo sapiens), sequence (P11473 whole entry, looked up): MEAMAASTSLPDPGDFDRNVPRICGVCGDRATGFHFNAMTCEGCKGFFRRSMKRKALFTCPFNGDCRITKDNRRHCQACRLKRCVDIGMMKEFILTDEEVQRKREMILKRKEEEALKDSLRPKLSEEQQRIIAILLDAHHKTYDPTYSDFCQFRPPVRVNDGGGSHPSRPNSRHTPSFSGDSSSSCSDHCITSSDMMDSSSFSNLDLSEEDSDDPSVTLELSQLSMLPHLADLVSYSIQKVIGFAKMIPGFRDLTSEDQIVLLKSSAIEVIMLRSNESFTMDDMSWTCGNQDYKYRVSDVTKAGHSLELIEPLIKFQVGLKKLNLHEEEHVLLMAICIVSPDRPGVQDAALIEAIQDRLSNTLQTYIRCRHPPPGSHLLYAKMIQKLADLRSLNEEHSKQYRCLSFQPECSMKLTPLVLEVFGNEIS

The experiment has as its target Vitamin D3 receptor (Homo sapiens) (UniProt P11473). The experiment can be described thus: qHTS assay to identify small molecule agonists of the vitamin D receptor (VDR) signaling pathway (AID 743222). Particulars: HEK293T VDR-UAS-bla, beta-lactamase FRET ratio, 16 h; series mostly up to 63.5 µM. From the text:
National Center for Advancing Translational Sciences [NCATS]
NIH Chemical Genomics Center [NCGC]
U.S. Environmental Protection Agency [EPA]
National Institutes of Environmental Health Sciences [NIEHS]
National Toxicology Program [NTP]
U.S. Food and Drug Administration [FDA]
The vitamin D receptor (VDR), a member of nuclear hormone receptor superfamily, plays a critical role in calcium homeostasis and bone metabolism. It is also involved in cell differentiation and growth, and thrombogenicity.
Tox21 Assay Protocol Summary:
VDR-bla cells were dispensed at 2,000 cells/6 uL/well into black wall/clear-bottom 1536-well plates using a Multidrop Combi (Thermo Fisher Scientific, Waltham, MA) dispenser. After the assay plates were incubated at a 37C and 5% CO2 for 4 h, 23 nL of compounds dissolved in DMSO, positive controls or DMSO only was transferred to the assay plate by a Pintool station (Kalypsys, San Diego, CA). The plates were incubated at 37C and 5% CO2 for 16 h. After 1 uL of LiveBLAzerTM B/G FRET substrate was added using a Bioraptr Flying Reagent Dispenser (FRD) workstation (Beckman Coulter, Indianapolis, IN, USA), the plates were incubated at room temperature for 2 h, and fluorescence intensity was measured by an Envision plate reader (PerkinElmer, Shelton, CT).
Consider `NCCS`, for which the result was inactive.

As for `O=S(=O)(O)c1cc(O)c2ccc(Nc3ccccc3)cc2c1`, the outcome was inactive.

As for `c1ccc2nccnc2c1`, the result was inactive.

`CC(CC=O)CCCC(C)(C)O` (stereo not given): the outcome was inactive.

In the case of `Cc1cccc(C)c1NC(=O)c1ccccc1C(=O)O`, the outcome was inactive.

For `CCCCC(CC)COCCO` (stereo not given), the outcome was inactive.

As for `CCOCCOC(=O)/C=C/c1ccc(OC)cc1`, the outcome was inactive.

As for `COC(=O)c1ccccc1C(=O)c1ccc(OCCN2CCCCC2)cc1`, the result was inactive.

On to `O=C(OCC1(COC(=O)c2cccnc2)CCCC(COC(=O)c2cccnc2)(COC(=O)c2cccnc2)C1O)c1cccnc1`, for which the result was inactive.

As to `O=C(c1ccc(O)cc1)c1ccc(O)c(O)c1O`, the outcome was inactive.

Regarding `CC(C)CCCC(C)(C)O`, the result was inactive.

For `CC(C)c1ccc2cc(C(C)C)ccc2c1`, the result was inactive.

Regarding `O=C(NCC(O)CO)c1c(I)c(C(=O)NCC(O)CO)c(I)c(N(CCO)C(=O)CO)c1I` (stereo not given), the outcome was inactive.

Regarding `CC[C@H](C)C(=O)O[C@H]1C[C@H](O)C=C2C=C[C@H](C)[C@H](CC[C@@H](O)C[C@@H](O)CC(=O)O)[C@H]21`, the result was inactive.

For `CCc1ccc(C=O)cc1`, the outcome was inactive.

Consider `COc1ccc2nc(SCc3ncc(C)c(OC)c3C)[nH]c2c1`, for which the result was inactive.

Turning to `C=C(C)C(=O)OCCNC(C)(C)C`, the result was inactive.

With `O=S(=O)(O)CCN1CCN(CCO)CC1`, the result was inactive.

`O=C1CCCC(=O)O1`: the result was inactive.

Consider `C=COCCOCCOCCOC=C`, for which the outcome was inactive.

For `N#Cc1ccc(C(=O)O)cc1`, the outcome was inactive.

For `O=C(O)CCSSCCC(=O)O`, the result was inactive.

On to `CC(C)CC(C)CC(C)CC(C)COC(=O)c1ccccc1C(=O)OCC(C)CC(C)CC(C)CC(C)C` (stereo not given), for which the result was inactive.

As for `COc1ccc(-c2cc(=O)c3c(O)cc(O[C@@H]4O[C@H](CO[C@@H]5O[C@@H](C)[C@H](O)[C@@H](O)[C@H]5O)[C@@H](O)[C@H](O)[C@H]4O)cc3o2)cc1O`, the result was inactive.

Consider `NC(CO)C(=O)NNCc1ccc(O)c(O)c1O` (stereo not given), for which the outcome was inactive.

For `CCCCCCCCCCCCCC`, the result was inactive.

`O=C1c2ccccc2C(=O)c2cc(S(=O)(=O)O)ccc21`: the result was inactive.

As to `CC1(CO)CN(c2ccccc2)NC1=O` (stereo not given), the outcome was inactive.

As for `COc1ccc(C2CNC(=O)C2)cc1OC1CCCC1` (stereo not given), the result was inactive.

With `Cc1cc(NC(=O)C2=C(O)c3ccccc3S(=O)(=O)N2C)no1`, the result was inactive.

Consider `CC(C)(C)c1cc(CCC(=O)NN)cc(C(C)(C)C)c1O`, for which the outcome was inactive.

For `CC(C)C[C@H](NC(=O)CNC(=O)[C@H](Cc1ccc(O)cc1)NC(=O)[C@H](CO)NC(=O)[C@H](Cc1c[nH]c2ccccc12)NC(=O)[C@H](Cc1cnc[nH]1)NC(=O)[C@@H]1CCC(=O)N1)C(=O)N[C@@H](CCCN=C(N)N)C(=O)N1CCC[C@H]1C(=O)NCC(N)=O` (stereo in doubt), the result was inactive.

For `CCCCCCCCCC(C)=O`, the result was inactive.

In the case of `O=Cc1ccc(Cl)c(Cl)c1`, the result was inactive.

On to `COC(=O)CCc1ccc(OCC(O)CNC(C)C)cc1` (stereo not given), for which the result was inactive.

As to `N[C@@H](CCC(=O)Nc1ccc([N+](=O)[O-])cc1)C(=O)O`, the result was inactive.

Regarding `O=C(O)c1cc(Br)c(O)c(Br)c1`, the result was inactive.

Consider `O=C(/N=N/C(=O)OCc1ccccc1)OCc1ccccc1`, for which the result was inactive.

For the molecule `CCC(C)(CCC(C)C)C(=O)O` (stereo not given), the result was inactive.

As to `CCCCNC1CC(C)(C)NC(C)(C)C1`, the outcome was inactive.

Source of the values: PubChem BioAssay (Tox21).
